From the supplement of paper PMC4466140

Tests used:
Assay in all cases: SPOT peptide array binding signal intensity (averaged, normalized) (arbitrary units (background-subtracted, floor 0; scale differs between SH3 domains)); higher = stronger binding of the SH3 domain to the peptide
AgAbp1 = target: AgAbp1
Procedure, shortened: (§1)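 SH3 domains from four yeast species were expressed as GST fusions in E. coli BL21(DE3) and purified on glutathione Sepharose. Each was incubated at 10 μg/ml overnight at 4°C in TBS-based blocking buffer on cellulose membranes bearing synthetic 15-mer peptides, in which serines replaced cysteines. Bound protein was detected with anti-GST antibody, an HRP anti-mouse secondary and luminol, then imaged and quantified with Genespotter. The binding signal is the normalized, background-subtracted spot intensity averaged over replicates, in arbitrary units that are not the same from one domain to another.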

AgBbc1 = target: AgBbc1
Procedure, shortened: as §1

AgBem1-D1 = target: AgBem1-D1
Procedure, shortened: as §1

AgBzz1-D1 = target: AgBzz1-D1
Procedure, shortened: as §1

AgBzz1-D2 = target: AgBzz1-D2
Procedure, shortened: as §1

AgCyk3 = target: AgCyk3
Procedure, shortened: as §1

AgFus1 = target: AgFus1
Procedure, shortened: as §1

AgHof1 = target: AgHof1
Procedure, shortened: as §1

AgHse1 = target: AgHse1
Procedure, shortened: as §1

AgLsb1 = target: AgLsb1
Procedure, shortened: as §1

AgLsb4 = target: AgLsb4
Procedure, shortened: as §1

AgMyo5 = target: AgMyo5
Procedure, shortened: as §1

AgNbp2 = target: AgNbp2
Procedure, shortened: as §1

AgRvs167 = target: AgRvs167
Procedure, shortened: as §1

AgSho1 = target: AgSho1
Procedure, shortened: as §1

AgSla1-D1-D2 = target: AgSla1-D1-D2
Procedure, shortened: as §1

AgSla1-D3 = target: AgSla1-D3
Procedure, shortened: as §1

CaAbp1-D1 = target: CaAbp1-D1
Procedure, shortened: as §1

CaAbp1-D2 = target: CaAbp1-D2
Procedure, shortened: as §1

CaBbc1 = target: CaBbc1
Procedure, shortened: as §1

CaBem1-D1 = target: CaBem1-D1
Procedure, shortened: as §1

CaBzz1-D1 = target: CaBzz1-D1
Procedure, shortened: as §1

CaBzz1-D2 = target: CaBzz1-D2
Procedure, shortened: as §1

CaCyk3 = target: CaCyk3
Procedure, shortened: as §1

CaFus1 = target: CaFus1
Procedure, shortened: as §1

CaHof1 = target: CaHof1
Procedure, shortened: as §1

CaHse1 = target: CaHse1
Procedure, shortened: as §1

CaLsb1 = target: CaLsb1
Procedure, shortened: as §1

CaLsb4 = target: CaLsb4
Procedure, shortened: as §1

CaMyo5 = target: CaMyo5
Procedure, shortened: as §1

CaNbp2 = target: CaNbp2
Procedure, shortened: as §1

CaRvs167 = target: CaRvs167
Procedure, shortened: as §1

CaRvs167-3 = target: CaRvs167-3
Procedure, shortened: as §1

CaSho1 = target: CaSho1
Procedure, shortened: as §1

CaSla1-D1-D2 = target: CaSla1-D1-D2
Procedure, shortened: as §1

CaSla1-D3 = target: CaSla1-D3
Procedure, shortened: as §1

ScAbp1 = target: ScAbp1
Procedure, shortened: as §1

ScBbc1 = target: ScBbc1
Procedure, shortened: as §1

ScBem1-D1 = target: ScBem1-D1
Procedure, shortened: as §1

ScBzz1-D1 = target: ScBzz1-D1
Procedure, shortened: as §1

ScBzz1-D2 = target: ScBzz1-D2
Procedure, shortened: as §1

ScCyk3 = target: ScCyk3
Procedure, shortened: as §1

ScFus1 = target: ScFus1
Procedure, shortened: as §1

ScHof1 = target: ScHof1
Procedure, shortened: as §1

ScHse1 = target: ScHse1
Procedure, shortened: as §1

ScLsb1 = target: ScLsb1
Procedure, shortened: as §1

ScLsb2 = target: ScLsb2
Procedure, shortened: as §1

ScLsb3 = target: ScLsb3
Procedure, shortened: as §1

ScLsb4 = target: ScLsb4
Procedure, shortened: as §1

ScMyo3 = target: ScMyo3
Procedure, shortened: as §1

ScMyo5 = target: ScMyo5
Procedure, shortened: as §1

ScNbp2 = target: ScNbp2
Procedure, shortened: as §1

ScPex13 = target: ScPex13
Procedure, shortened: as §1

ScRvs167 = target: ScRvs167
Procedure, shortened: as §1

ScSho1 = target: ScSho1
Procedure, shortened: as §1

ScSla1-D1-D2 = target: ScSla1-D1-D2
Procedure, shortened: as §1

ScSla1-D3 = target: ScSla1-D3
Procedure, shortened: as §1

SpAbp1-D1 = target: SpAbp1-D1
Procedure, shortened: as §1

SpBbc1 = target: SpBbc1
Procedure, shortened: as §1

SpBzz1-D1 = target: SpBzz1-D1
Procedure, shortened: as §1

SpBzz1-D2 = target: SpBzz1-D2
Procedure, shortened: as §1

SpCyk3 = target: SpCyk3
Procedure, shortened: as §1

SpHof1 = target: SpHof1
Procedure, shortened: as §1

SpHof1-2 = target: SpHof1-2
Procedure, shortened: as §1

SpHof1-3 = target: SpHof1-3
Procedure, shortened: as §1

SpHse1 = target: SpHse1
Procedure, shortened: as §1

SpLsb1 = target: SpLsb1
Procedure, shortened: as §1

SpLsb4 = target: SpLsb4
Procedure, shortened: as §1

SpMyo1 = target: SpMyo1
Procedure, shortened: as §1

SpNbp2 = target: SpNbp2
Procedure, shortened: as §1

SpPex13 = target: SpPex13
Procedure, shortened: as §1

SpRvs167 = target: SpRvs167
Procedure, shortened: as §1

SpSla1-D1-D2 = target: SpSla1-D1-D2
Procedure, shortened: as §1

SpSla1-D3 = target: SpSla1-D3
Procedure, shortened: as §1

IAPIPMPKPNPTHIS
SPOT peptide array binding signal intensity (AgAbp1): ≤ 0 | SPOT peptide array binding signal intensity (AgBbc1): ≤ 0 | SPOT peptide array binding signal intensity (AgBem1-D1): 7 | SPOT peptide array binding signal intensity (AgBzz1-D1): ≤ 0 | SPOT peptide array binding signal intensity (AgBzz1-D2): 4 | SPOT peptide array binding signal intensity (AgCyk3): ≤ 0 | SPOT peptide array binding signal intensity (AgFus1): 44.5 | SPOT peptide array binding signal intensity (AgHof1): ≤ 0 | SPOT peptide array binding signal intensity (AgHse1): 12 | SPOT peptide array binding signal intensity (AgLsb1): ≤ 0 | SPOT peptide array binding signal intensity (AgLsb4): ≤ 0 | SPOT peptide array binding signal intensity (AgMyo5): ≤ 0 | SPOT peptide array binding signal intensity (AgNbp2): 61.5 | SPOT peptide array binding signal intensity (AgRvs167): 0.333 | SPOT peptide array binding signal intensity (AgSho1): 32 | SPOT peptide array binding signal intensity (AgSla1-D1-D2): ≤ 0 | SPOT peptide array binding signal intensity (AgSla1-D3): 4.5 | SPOT peptide array binding signal intensity (CaAbp1-D1): ≤ 0 | SPOT peptide array binding signal intensity (CaAbp1-D2): 28.5 | SPOT peptide array binding signal intensity (CaBbc1): ≤ 0 | SPOT peptide array binding signal intensity (CaBem1-D1): 48.5 | SPOT peptide array binding signal intensity (CaBzz1-D1): ≤ 0 | SPOT peptide array binding signal intensity (CaBzz1-D2): 9.75 | SPOT peptide array binding signal intensity (CaCyk3): ≤ 0 | SPOT peptide array binding signal intensity (CaFus1): 170 | SPOT peptide array binding signal intensity (CaHof1): 0.5 | SPOT peptide array binding signal intensity (CaHse1): 33.8 | SPOT peptide array binding signal intensity (CaLsb1): ≤ 0 | SPOT peptide array binding signal intensity (CaLsb4): 51 | SPOT peptide array binding signal intensity (CaMyo5): 3 | SPOT peptide array binding signal intensity (CaNbp2): 430 | SPOT peptide array binding signal intensity (CaRvs167): ≤ 0 | SPOT peptide array binding signal intensity (CaRvs167-3): ≤ 0 | SPOT peptide array binding signal intensity (CaSho1): 305 | SPOT peptide array binding signal intensity (CaSla1-D1-D2): 58.5 | SPOT peptide array binding signal intensity (CaSla1-D3): 52.5 | SPOT peptide array binding signal intensity (ScAbp1): ≤ 0 | SPOT peptide array binding signal intensity (ScBbc1): ≤ 0 | SPOT peptide array binding signal intensity (ScBem1-D1): ≤ 0 | SPOT peptide array binding signal intensity (ScBzz1-D1): ≤ 0 | SPOT peptide array binding signal intensity (ScBzz1-D2): ≤ 0 | SPOT peptide array binding signal intensity (ScCyk3): ≤ 0 | SPOT peptide array binding signal intensity (ScFus1): 56 | SPOT peptide array binding signal intensity (ScHof1): ≤ 0 | SPOT peptide array binding signal intensity (ScHse1): ≤ 0 | SPOT peptide array binding signal intensity (ScLsb1): ≤ 0 | SPOT peptide array binding signal intensity (ScLsb2): ≤ 0 | SPOT peptide array binding signal intensity (ScLsb3): ≤ 0 | SPOT peptide array binding signal intensity (ScLsb4): ≤ 0 | SPOT peptide array binding signal intensity (ScMyo3): ≤ 0 | SPOT peptide array binding signal intensity (ScMyo5): ≤ 0 | SPOT peptide array binding signal intensity (ScNbp2): 158 | SPOT peptide array binding signal intensity (ScPex13): 22.2 | SPOT peptide array binding signal intensity (ScRvs167): 0.333 | SPOT peptide array binding signal intensity (ScSho1): 158 | SPOT peptide array binding signal intensity (ScSla1-D1-D2): 0.5 | SPOT peptide array binding signal intensity (ScSla1-D3): 81.5 | SPOT peptide array binding signal intensity (SpAbp1-D1): 8.5 | SPOT peptide array binding signal intensity (SpBbc1): ≤ 0 | SPOT peptide array binding signal intensity (SpBzz1-D1): 37.5 | SPOT peptide array binding signal intensity (SpBzz1-D2): 0.5 | SPOT peptide array binding signal intensity (SpCyk3): ≤ 0 | SPOT peptide array binding signal intensity (SpHof1): ≤ 0 | SPOT peptide array binding signal intensity (SpHof1-2): 7 | SPOT peptide array binding signal intensity (SpHof1-3): ≤ 0 | SPOT peptide array binding signal intensity (SpHse1): 217 | SPOT peptide array binding signal intensity (SpLsb1): ≤ 0 | SPOT peptide array binding signal intensity (SpLsb4): 92.5 | SPOT peptide array binding signal intensity (SpMyo1): 0.5 | SPOT peptide array binding signal intensity (SpNbp2): 29 | SPOT peptide array binding signal intensity (SpPex13): 2 | SPOT peptide array binding signal intensity (SpRvs167): ≤ 0 | SPOT peptide array binding signal intensity (SpSla1-D1-D2): ≤ 0 | SPOT peptide array binding signal intensity (SpSla1-D3): 32

VFQFQMPTTPISTKM
SPOT peptide array binding signal intensity (AgAbp1): ≤ 0 | SPOT peptide array binding signal intensity (AgBbc1): 10 | SPOT peptide array binding signal intensity (AgBem1-D1): 132 | SPOT peptide array binding signal intensity (AgBzz1-D1): 22.5 | SPOT peptide array binding signal intensity (AgBzz1-D2): 9 | SPOT peptide array binding signal intensity (AgCyk3): 1 | SPOT peptide array binding signal intensity (AgFus1): 346 | SPOT peptide array binding signal intensity (AgHof1): 5 | SPOT peptide array binding signal intensity (AgHse1): 428 | SPOT peptide array binding signal intensity (AgLsb1): 2 | SPOT peptide array binding signal intensity (AgLsb4): ≤ 0 | SPOT peptide array binding signal intensity (AgMyo5): 14.8 | SPOT peptide array binding signal intensity (AgNbp2): 344 | SPOT peptide array binding signal intensity (AgRvs167): 1.33 | SPOT peptide array binding signal intensity (AgSho1): 251 | SPOT peptide array binding signal intensity (AgSla1-D1-D2): 1.5 | SPOT peptide array binding signal intensity (AgSla1-D3): 3 | SPOT peptide array binding signal intensity (CaAbp1-D1): 59 | SPOT peptide array binding signal intensity (CaAbp1-D2): 116 | SPOT peptide array binding signal intensity (CaBbc1): 34 | SPOT peptide array binding signal intensity (CaBem1-D1): 111 | SPOT peptide array binding signal intensity (CaBzz1-D1): 152 | SPOT peptide array binding signal intensity (CaBzz1-D2): 101 | SPOT peptide array binding signal intensity (CaCyk3): 13 | SPOT peptide array binding signal intensity (CaFus1): 820 | SPOT peptide array binding signal intensity (CaHof1): 0.5 | SPOT peptide array binding signal intensity (CaHse1): 303 | SPOT peptide array binding signal intensity (CaLsb1): 2.5 | SPOT peptide array binding signal intensity (CaLsb4): 407 | SPOT peptide array binding signal intensity (CaMyo5): 92.8

STPQTMRQAPKRPDA
SPOT peptide array binding signal intensity (SpBzz1-D2): 11 | SPOT peptide array binding signal intensity (SpCyk3): 6 | SPOT peptide array binding signal intensity (SpHof1): 25 | SPOT peptide array binding signal intensity (SpHof1-2): 38.8 | SPOT peptide array binding signal intensity (SpHof1-3): ≤ 0 | SPOT peptide array binding signal intensity (SpHse1): 190 | SPOT peptide array binding signal intensity (SpLsb1): ≤ 0 | SPOT peptide array binding signal intensity (SpLsb4): 384 | SPOT peptide array binding signal intensity (SpMyo1): 325 | SPOT peptide array binding signal intensity (SpNbp2): 266 | SPOT peptide array binding signal intensity (SpPex13): 51 | SPOT peptide array binding signal intensity (SpRvs167): 25.8 | SPOT peptide array binding signal intensity (SpSla1-D1-D2): 1.5 | SPOT peptide array binding signal intensity (SpSla1-D3): 182
